Measurements reported in PubChem BioAssay (NCATS).
Results filed as inconclusive are left out. The source made the active and inactive calls. Calls come from the whole dose curve; as a rule, active = well fitted cell-killing curve with a large enough effect; inconclusive = small, poorly fitted or top-dose-only effect, or effect the other way; inactive = no such curve, though single readings can be large or run the other way.

Legend:
[1] = Quantitative High-Throughput drug screen in 47 multiple myeloma cell lines against the NCATS MIPE library collection: KMS34_JCRB cell viability assay (AID 1918985); note: nearly all actives have a fitted effect of over 40% in size
In short: (§1)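 Readout: median RLU from CellTiter-Glo after 5 min at room temperature. Preceding step was 48 h drug treatment of 500 cells/well at 37 °C, 5% CO2, with DMSO-only and media-only control wells.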

[2] = Quantitative High-Throughput drug screen in 47 multiple myeloma cell lines against the NCATS MIPE library collection: OCIMY7_PLB cell viability assay (AID 1918987); note: nearly all actives have a fitted effect of over 65% in size
In short: as §1

[3] = Quantitative High-Throughput drug screen in 47 multiple myeloma cell lines against the NCATS MIPE library collection: OCIMY5_PLB cell viability assay (AID 1918988); note: nearly all actives have a fitted effect of over 65% in size
In short: as §1

[4] = Quantitative High-Throughput drug screen in 47 multiple myeloma cell lines against the NCATS MIPE library collection: OPM1_PLB cell viability assay (AID 1918989); note: nearly all actives have a fitted effect of over 40% in size
In short: as §1

[5] = Quantitative High-Throughput drug screen in 47 multiple myeloma cell lines against the NCATS MIPE library collection: SKMM1_PLB cell viability assay (AID 1919863); conditions: SKMM1 myeloma viability, CellTiter-Glo ATP, 48 h; viability: hits give low values; note: nearly all actives have a fitted effect of over 35% in size
In short: as §1

[6] = Quantitative High-Throughput drug screen in 47 multiple myeloma cell lines against the NCATS MIPE library collection: U266_ATCC cell viability assay (AID 1919864); note: nearly all actives have a fitted effect of over 35% in size
In short: as §1

[7] = Quantitative High-Throughput drug screen in 47 multiple myeloma cell lines against the NCATS MIPE library collection: VP6_DJ cell viability assay (AID 1919867); note: nearly all actives have a fitted effect of over 40% in size
In short: as §1

[8] = Quantitative High-Throughput drug screen in 47 multiple myeloma cell lines against the NCATS MIPE library collection: UTMC2_PLB cell viability assay (AID 1919868); conditions: CellTiter-Glo ATP luminescence, 48 h; viability (% of DMSO control): at 45.8 µM (top of the series) unless noted; note: nearly all actives have a fitted effect of over 55% in size
In short: as §1

[9] = Quantitative High-Throughput drug screen in 47 multiple myeloma cell lines against the NCATS MIPE library collection: XG6_PLB cell viability assay (AID 1919865); note: nearly all actives have a fitted effect of over 40% in size
In short: as §1

[10] = Quantitative High-Throughput drug screen in 47 multiple myeloma cell lines against the NCATS MIPE library collection: XG1_PLB cell viability assay (AID 1919866); note: nearly all actives have a fitted effect of over 35% in size
In short: as §1

Measured: Potency
Potency is the fitted concentration of half-maximal effect.

CN1CC[C@@H](c2c(O)cc(O)c3c(=O)cc(-c4ccccc4Cl)oc23)[C@@H](O)C1
active: [1] 74.3 nM | [2] 29.6 nM | [3] 66.2 nM | [4] 83.3 nM | [5] 187 nM | [6] 166 nM | [7] 52.6 nM | [8] 83.3 nM

CC(C)C[C@H](NC(=O)CNC(=O)c1cc(Cl)ccc1Cl)B(O)O
active: [1] 59 nM | [2] 41.8 nM | [3] 37.2 nM | [4] 46.9 nM | [6] 83.3 nM | [9] 37.2 nM | [10] 46.9 nM | [7] 37.2 nM | [8] 418 nM

Clc1ccc2ncc(-c3cccc(NC4CNC4)n3)n2c1
active: [1] 8330 nM | [2] 14800 nM | [3] 23500 nM | [4] 14800 nM | [6] 18700 nM | [9] 8330 nM | [10] 14800 nM | [7] 16600 nM

COc1ccc(F)c(F)c1C(=O)c1cnc(NC2CCN(S(C)(=O)=O)CC2)nc1N
active: [1] 1320 nM | [2] 1660 nM | [3] 1320 nM | [4] 1870 nM | [5] 2960 nM | [6] 2640 nM | [7] 935 nM | [8] 2350 nM

Cn1c2ccccc2c2c3c(c4c5ccccc5n(CCC#N)c4c21)CNC3=O
active: [1] 3720 nM | [2] 590 nM | [3] 5900 nM | [4] 296 nM | [5] 8330 nM | [6] 4690 nM | [9] 526 nM | [7] 2960 nM

CC(C)CC(=O)Nc1n[nH]c2c1CN(C(=O)C1CCN(C)CC1)C2(C)C
active: [1] 1180 nM | [2] 1660 nM | [3] 1320 nM | [4] 2090 nM | [5] 4690 nM | [6] 1870 nM | [7] 1480 nM | [8] 2350 nM

C1=CCOCc2cc(ccc2OCCN2CCCC2)Nc2nccc(n2)-c2cccc(c2)OCC1
active: [1] 2350 nM | [2] 1180 nM | [3] 2350 nM | [4] 3320 nM | [5] 9350 nM | [6] 5260 nM | [10] 2640 nM | [7] 1050 nM | [8] 1480 nM

Cc1ccc(C(=O)Nc2ccc(CN3CCN(C)CC3)c(C(F)(F)F)c2)cc1C#Cc1cnc2cccnn12
active: [1] 3320 nM | [2] 264 nM | [3] 1480 nM | [4] 590 nM | [5] 5900 nM | [6] 14800 nM | [9] 662 nM | [10] 1320 nM | [7] 1320 nM | [8] 590 nM

COc1ccc2c(c1)CC[C@@H](CN(C)CC(=O)O)[C@H]2c1ccccc1
active: [1] 4690 nM | [2] 833 nM | [3] 1480 nM | [4] 10500 nM | [6] 16600 nM | [9] 833 nM | [10] 833 nM | [7] 1870 nM

CCn1nnc2c(N3CCOCC3)nc(-c3ccc(NC(=O)Nc4ccc(C(=O)N5CCN(C)CC5)cc4)cc3)nc21
active: [1] 148 nM | [2] 3720 nM | [3] 469 nM | [4] 5.9 nM | [5] 59 nM | [8] 5.3 nM

CC1(C)OC2=C(C(=O)c3ccccc3C2=O)[C@H](NCc2ccccc2)[C@H]1O
active: [1] 4180 nM | [2] 1320 nM | [3] 3320 nM | [4] 2350 nM | [5] 7430 nM | [6] 2640 nM | [10] 1480 nM | [7] 3320 nM | [8] 2350 nM

COc1cc2c(cc1-c1c(C)noc1C)ncc1[nH]c(=O)n([C@H](C)c3ccccn3)c12
active: [1] 469 nM | [2] 18700 nM | [3] 1050 nM | [4] 1480 nM | [6] 18700 nM | [9] 5260 nM | [10] 5900 nM | [7] 833 nM

Cc1ccc(C(N)=O)cc1Nc1nccc(-c2cn(C(C)C)c3cnccc23)n1
active: [1] 6620 nM | [2] 935 nM | [3] 7430 nM | [4] 7430 nM | [5] 16600 nM | [6] 8330 nM | [9] 2640 nM | [7] 2350 nM

COc1cc2ncnc(Nc3ccc(F)c(Cl)c3)c2cc1NC(=O)C=CCN1CCCCC1
active: [1] 26400 nM | [2] 1320 nM | [3] 16600 nM | [4] 7430 nM | [5] 20900 nM | [6] 1180 nM | [9] 4180 nM | [7] 5900 nM | [8] 10500 nM

Cc1nc(N)ncc1-c1nc(N2CCOCC2)c2sc(C(C)(C)O)cc2n1
active: [1] 1660 nM | [2] 1180 nM | [3] 662 nM | [4] 1180 nM | [5] 166 nM | [6] 5260 nM | [9] 3320 nM | [7] 935 nM
